# Measurements taken from PubChem BioAssay (Tox21).
# Unmarked numbers belong to inactive results. Inconclusive results are not listed. A call without a number means that no potency is given here. Activity calls are given as the source filed them. Calls come from the whole dose curve; as a rule, active = well fitted curve in the direction sought with a large enough effect in the repeat runs; inconclusive = weak or mixed curves; inactive = no such curve, though single readings can be large; an effect the other way counts as inactive or inconclusive.
# Assays:
# [1] = Human pregnane X receptor (PXR) small molecule agonists, qHTS cell viability counter screen (AID 1346977); note: nearly all actives have a fitted effect of over 50% in size; note: potency is the fitted concentration of half-maximal effect
# How it was run: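 PXR-Luc HepG2, 2,000 cells/well, 5% charcoal-stripped FBS; 5hr settle; cpd 24hr, 37C/5% CO2; CellTiter-Fluor at 23hr, read 1hr later (fluorescence).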
# [2] = Caspase-3/7 induction in HepG2 cells by small molecules, qHTS assay (AID 1346978); note: nearly all actives have a fitted effect of over 15% in size
# How it was run: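 Wild-type HepG2 cells (2,000/well) were settled 5 h at 37 C, 5% CO2, then exposed to compounds in DMSO for 17 h. Caspase-3/7 activity was read by luminescence 30 min after adding Caspase-Glo 3/7 reagent at room temperature.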
# [3] = Caspase-3/7 induction in CHO-K1 cells by small molecules, qHTS cell viability counter screen (AID 1346979); note: nearly all actives have a fitted effect of over 35% in size; note: potency is the fitted concentration of half-maximal effect
# How it was run: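 Cells (CHO-K1, wild type) are plated at 1,500 per well and incubated 5hr. Test compounds in DMSO are then pinned in, followed by 16hr at 37C and 5% CO2. Viability is read by CellTiter-Fluor fluorescence after 1hr.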
# [4] = Caspase-3/7 induction in CHO-K1 cells by small molecules, qHTS assay (AID 1346980); note: nearly all actives have a fitted effect of over 15% in size; note: potency is the fitted concentration of half-maximal effect
# How it was run: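 Wild-type cells were seeded at 1,500 per well and settled 5 hr at 37 C, 5% CO2, then exposed to DMSO-dissolved compounds for 17 hr. Caspase-Glo 3/7 reagent was added, and luminescence was read after 30min at room temperature.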
# [5] = Caspase-3/7 induction in HepG2 cells by small molecules, qHTS cell viability counter screen (AID 1346981); note: nearly all actives have a fitted effect of over 30% in size; note: potency is the fitted concentration of half-maximal effect
# How it was run: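 Steps: seed 2,000 HepG2 cells per well; incubate 5 hr at 37 C; pin-add compounds in DMSO; incubate 16 hr; add CellTiter-Fluor; after 1 hr at 37 C and 5% CO2, read fluorescence.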
# [6] = target: Nuclear receptor subfamily 1 group I member 2 (Homo sapiens) (UniProt O75469); assay: Human pregnane X receptor (PXR) small molecule agonists, qHTS assay (AID 1346982); note: nearly all actives have a fitted effect of over 35% in size; note: potency is the fitted concentration of half-maximal effect
# How it was run: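 Agonist mode qHTS: PXR-Luc HepG2 cells plated 5 hr before DMSO-dissolved compounds were pinned in, cultured 24 hr at 37 C, 5% CO2; ONE-Glo luminescence readout.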
# [7] = target: Nuclear receptor subfamily 1 group I member 2 (Rattus norvegicus) (UniProt Q9R1A7); assay: Rat pregnane X receptor (rPXR) activation by small molecules, qHTS assay (AID 1346983); settings: rPXR luciferase reporter cells, One-Glo luminescence, 24 h; max activation: stronger effect = higher value; note: nearly all actives have a fitted effect of over 20% in size
# How it was run: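 Cell-based rPXR luciferase reporter assay, 2,000 cells per well, rested 5hr at 37 C before compound addition in DMSO, then 24 hr at 37 C. One-Glo reagent was added and luminescence read after 30 min at room temperature.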
# [8] = target: Nuclear receptor subfamily 1 group I member 2 (Homo sapiens) (UniProt O75469); assay: CYP3A4 induction through human pregnane X receptor (PXR) by small molecules, qHTS assay (AID 1346984); note: nearly all actives have a fitted effect of over 40% in size
# How it was run: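 Steps: seed DPX-2 cells, 5 hr at 37C; pin-transfer compounds; 24 hr at 37C; add Luciferin-IPA (3uM final), 3 hr at 37C; add One-Glo, 30 min RT; read luminescence.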
# [9] = target: Nuclear receptor subfamily 1 group I member 2 (Homo sapiens) (UniProt O75469); assay: Human pregnane X receptor (PXR) activation by small molecules, qHTS assay (AID 1346985); note: nearly all actives have a fitted effect of over 40% in size; note: potency is the fitted concentration of half-maximal effect
# How it was run: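 DPX-2 cells (HepG2 co-transfected with a PXR response element and a CYP3A4-promoter luciferase construct) were seeded at 2,000 per well, rested 5 hr at 37C, then exposed to DMSO-dissolved compounds for 24 hr. Activation was read as luciferase luminescence.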
# Nuclear receptor subfamily 1 group I member 2 (Homo sapiens), sequence (O75469 whole entry, looked up): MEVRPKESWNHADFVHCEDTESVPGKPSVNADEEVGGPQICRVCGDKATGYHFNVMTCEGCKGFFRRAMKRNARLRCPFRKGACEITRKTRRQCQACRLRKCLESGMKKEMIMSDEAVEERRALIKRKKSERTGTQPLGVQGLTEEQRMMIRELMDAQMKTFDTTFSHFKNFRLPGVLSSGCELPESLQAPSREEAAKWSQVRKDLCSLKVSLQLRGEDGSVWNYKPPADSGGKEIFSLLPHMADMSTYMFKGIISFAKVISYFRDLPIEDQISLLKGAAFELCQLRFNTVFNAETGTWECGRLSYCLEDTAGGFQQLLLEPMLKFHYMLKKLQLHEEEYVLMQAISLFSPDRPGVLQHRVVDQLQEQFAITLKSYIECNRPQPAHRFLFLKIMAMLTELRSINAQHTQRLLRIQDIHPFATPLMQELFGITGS
# Nuclear receptor subfamily 1 group I member 2 (Rattus norvegicus), sequence (Q9R1A7 whole entry, looked up): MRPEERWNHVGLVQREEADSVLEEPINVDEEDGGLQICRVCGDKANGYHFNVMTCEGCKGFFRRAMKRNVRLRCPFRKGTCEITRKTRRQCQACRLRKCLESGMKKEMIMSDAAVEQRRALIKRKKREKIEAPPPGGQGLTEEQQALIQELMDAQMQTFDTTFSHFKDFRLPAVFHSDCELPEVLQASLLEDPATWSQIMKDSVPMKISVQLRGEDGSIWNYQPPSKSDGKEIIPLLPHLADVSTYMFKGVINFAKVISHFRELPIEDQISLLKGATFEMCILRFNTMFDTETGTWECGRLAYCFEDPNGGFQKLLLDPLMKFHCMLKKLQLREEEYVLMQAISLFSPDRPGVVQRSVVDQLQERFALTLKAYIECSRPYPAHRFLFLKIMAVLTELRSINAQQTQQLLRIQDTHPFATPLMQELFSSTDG
SMILES,Potency [1],Potency [2],Potency [3],Potency [4],Potency [5],Potency [6],max activation [7],Potency [8],Potency [9]
Cc1[nH]cnc1CN1CCc2c(c3ccccc3n2C)C1=O,inactive,inactive,inactive,inactive,inactive,inactive,1.25%,inactive,inactive
O=C(O)c1ccc(OCCCOc2ccc(C(=O)O)cc2)cc1,inactive,inactive,inactive,inactive,inactive,inactive,-2.11%,inactive,inactive
CC1(CN2CCC(n3c(=O)[nH]c4ccccc43)CC2)OCc2ccccc2-n2cccc21 (centres undefined),29.8 µM (active),inactive,29.8 µM (active),inactive,,29.8 µM (active),,inactive,4.47 µM (active)
CN(C(=O)CN(CCO)CC(=O)N(C)C(C)(C)Cc1ccccc1)C(C)(C)Cc1ccccc1,inactive,inactive,,inactive,inactive,2.37 µM (active),,,8.91 µM (active)
CN1CCCN=C1COC(=O)C(O)(c1ccccc1)C1CCCCC1 (centres undefined),inactive,inactive,inactive,inactive,inactive,inactive,-0.811%,,inactive
O=C1Cc2ccccc2N1c1c(Cl)cccc1Cl,inactive,inactive,,inactive,,9.69 µM (active),,,
C=Cc1ccc(S(=O)(=O)O)cc1,inactive,inactive,,inactive,inactive,38.6 µM (active),-2.52%,inactive,inactive
CC(C)Nc1cccnc1N1CCN(C(=O)c2cc3cc(NS(C)(=O)=O)ccc3[nH]2)CC1,inactive,inactive,inactive,inactive,inactive,inactive,0.79%,inactive,inactive
c1csc(SSc2cccs2)c1,27.3 µM (active),inactive,34.4 µM (active),,inactive,9.69 µM (active),,,
CC(C)COCC(CN(Cc1ccccc1)c1ccccc1)N1CCCC1 (centres undefined),29.8 µM (active),,29.8 µM (active),,29.8 µM (active),,,,
CCC(=O)C1CC(C(C)C)CC=C1C (centres undefined),inactive,inactive,inactive,inactive,,30.6 µM (active),,,
CN1C[C@H](C(=O)N[C@]2(C)O[C@@]3(O)[C@@H]4CCCN4C(=O)[C@H](Cc4ccccc4)N3C2=O)C[C@@H]2c3cccc4[nH]cc(c34)C[C@H]21,21.1 µM (active),,26.6 µM (active),,26.6 µM (active),10.6 µM (active),,,
O=c1c(O)c(-c2ccc(O)cc2)oc2cc(O)cc(O)c12,,inactive,60.9 µM (active),inactive,60.9 µM (active),,,,
COc1ccccc1N1CCN(CCCCNC(=O)c2ccc(-c3ccc(C(C)=O)cc3)cc2)CC1,inactive,inactive,inactive,inactive,inactive,,-3.31%,inactive,inactive
O=C1c2ccccc2C(=O)N1CCc1noc(-c2ccc(CN3CCCCCC3)s2)n1,,inactive,,inactive,,14.1 µM (active),,,
C=C/C(C)=C/C/C=C(\C)CCC=C(C)C,inactive,inactive,,inactive,inactive,27.3 µM (active),,,
Clc1ccc(Nc2nnc(Cc3ccncc3)c3ccccc23)cc1,,inactive,,inactive,,29.8 µM (active),1.3%,inactive,3.98 µM (active)
O=c1[nH]c2ccc(Cl)cc2o1,inactive,inactive,,inactive,inactive,,,,
C[C@@H](CN(C)C)CN1c2ccccc2Sc2ccccc21,,inactive,,inactive,inactive,,,,inactive
COc1cc(C(=O)NCCCCCC(=O)O)cc(OC)c1OC,inactive,inactive,inactive,inactive,inactive,inactive,-0.807%,inactive,inactive
CCOc1cccc(-n2cc(C(=O)N3CCN(c4cc(C(=O)O)c5ccccc5c4)CC3)nc2-c2ccc(C)cc2)c1,,inactive,58.3 µM (active),58.3 µM (active),inactive,,,,
Cc1cccc(N(C)C(=S)Oc2ccc3c(c2)CCC3)c1,,inactive,inactive,inactive,inactive,10.6 µM (active),,,
CCn1cc(C(=O)O)c(=O)c2cc(F)c(N3CCNCC3)cc21,inactive,inactive,,inactive,inactive,inactive,7.46%,inactive,
COc1ccccc1NC(=O)c1cc2ccccc2cc1O,,inactive,,inactive,inactive,24.3 µM (active),,,
OCCN1CCN(CCCN2c3ccccc3Sc3ccc(Cl)cc32)CC1,29.8 µM (active),,29.8 µM (active),,26.6 µM (active),10.6 µM (active),5.45%,,inactive
COc1ccccc1Oc1c(NS(=O)(=O)c2ccc(C(C)(C)C)cc2)nc(-c2ncccn2)nc1OCCO,,inactive,,inactive,,,,,
CC(=O)c1cc2ccccc2s1,inactive,inactive,,inactive,inactive,inactive,,,
CCOc1ccccc1O[C@H](c1ccccc1)[C@H]1CNCCO1,,inactive,inactive,inactive,inactive,inactive,-0.272%,inactive,22.4 µM (active)
COc1ncnc(NS(=O)(=O)c2ccc(N)cc2)c1OC,inactive,inactive,inactive,inactive,inactive,inactive,-3.86%,inactive,inactive
COC(=O)C1=C(C)NC(C)=C(C(=O)O[C@@H]2CCCN(Cc3ccccc3)C2)[C@@H]1c1cccc([N+](=O)[O-])c1,,inactive,29.8 µM (active),inactive,,2.11 µM (active),,,
